Bioassay records: PubChem BioAssay, National Center for Advancing Translational Sciences (NCATS)
AMA1 RON2 block: inhibitors of Plasmodium falciparum AMA1-RON2 interaction | AlphaScreen AMA1-biotinylated RON2 peptide binding | Potency, µM (series often up to 58.2 µM), for inactives: top-dose activity change, negative = inhibition, most hits filed as inhibitors | 360,000 compounds, 0.2% hits | AID 720542;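 also: 0% = vehicle wells and -100% = peptide control; nearly all actives have a fitted effect of over 45% in size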
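AMA1 (3D7) with his tag at 25 nM final met compounds first, then biotinylated RON2 peptide at 25 nM; detection used donor plus acceptor beads, 10 µg/mL apiece, read by AlphaScreen after 30 min at room temperature.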
LmPK inh: LmPK (Leishmania mexicana) enzyme inhibition. Q27686. purified LmPK, Kinase-Glo ATP luminescence, 1 h. Potency, µM (series often up to 57.5 µM), for inactives: at the top dose activity change, negative = inhibition, actives largely listed as inhibitors. 290,000 compounds, 0.37% hits
Target sequence (Q27686 whole entry, looked up): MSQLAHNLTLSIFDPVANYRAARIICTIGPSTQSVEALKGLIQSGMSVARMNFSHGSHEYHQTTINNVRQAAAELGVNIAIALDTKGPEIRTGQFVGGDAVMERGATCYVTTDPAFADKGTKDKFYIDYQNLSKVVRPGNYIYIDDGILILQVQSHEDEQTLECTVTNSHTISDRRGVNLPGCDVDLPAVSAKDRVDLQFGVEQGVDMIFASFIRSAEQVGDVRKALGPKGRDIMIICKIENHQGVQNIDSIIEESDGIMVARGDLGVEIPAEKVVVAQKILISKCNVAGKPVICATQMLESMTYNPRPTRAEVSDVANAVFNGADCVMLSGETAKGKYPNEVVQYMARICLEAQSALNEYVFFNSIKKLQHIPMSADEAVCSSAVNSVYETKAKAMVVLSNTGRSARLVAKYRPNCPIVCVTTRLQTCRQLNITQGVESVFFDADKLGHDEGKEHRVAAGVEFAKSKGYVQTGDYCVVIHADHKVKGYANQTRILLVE
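In 50 mM imidazole pH 7.2 with 7 mM MgCl2, LmPK (0.1 nM) turned over PEP (0.5 mM) and ADP (0.1 mM) for 1 h at room temperature. Luciferase read-out of ATP.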
AmpC inh detg: blocks E. coli AmpC beta-lactamase in detergent assay; AID 485294; Potency, µM (series often up to 114 µM), for inactives: top-dose activity change, negative = inhibition, actives largely listed as inhibitors; 370,000 compounds, 0.041% hits; AmpC hydrolysis of nitrocefin, absorbance 480 nm, 0.01% Triton; P00811;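 also: 0% = no-compound wells and -100% = no-enzyme wells; nearly all actives have a fitted effect of over 25% in size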
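20 mM phosphate pH 7.0 + 0.01% (detergent screen) or 0.0001% Triton X-100; 5.3 nM AmpC reagent; cpd preinc 15 min RT; nitrocefin (800 uM stock) to start; A480 q20 s × 4 min; Activity was normalised to no-enzyme and no-compound control wells.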
Giardia FBPA inh-1: inhibitors of Giardia lamblia fructose-1,6-bisphosphate aldolase. purified Giardia FBPA. A8B2U2. Potency, µM (doses to about 59.6 µM), for the others: top-dose activity, negative = inhibition, usual class: inhibitors. 290,000 compounds, 0.71% hits; also: nearly all actives have a fitted effect of over 55% in size
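40 nM FBPA preincubated 10 min at RT with compound (up to 57.5 uM final), then substrate plus GAPDH/TPI/NAD/arsenate coupling and diaphorase/resazurin added. Fluorescence read after 20 min at RT, 525/598 nm.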
AmpC inh no detg: blocks E. coli AmpC beta-lactamase in detergent-free assay; 330,000 compounds, 0.52% hits; AmpC nitrocefin hydrolysis, absorbance 480 nm, 0.0001% Triton; AID 485341; Potency, µM (highest dose often 57.1 µM), for inactives: top-dose activity change, negative = inhibition, usual class: inhibitors;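 also: plate controls were no compound for no effect and no enzyme for full effect; nearly all actives have a fitted effect of over 20% in size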
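20 mM phosphate pH 7.0 + 0.01% (detergent screen) or 0.0001% Triton X-100; 5.3 nM AmpC reagent; cpd preinc 15 min RT; nitrocefin (800 uM stock) to start; A480 q20 s × 4 min; Activity was normalised to no-enzyme and no-compound control wells.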
Giardia growth: inhibitors of Giardia lamblia growth; AID 2785; shares compounds with Giardia FBPA inh-1; Giardia lamblia trophozoite growth inhibition; 1,500 compounds, 5% hits; Potency, µM (top dose mostly 57.5 µM), inactives show at the highest dose activity change, negative = inhibition, most hits filed as inhibitors;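 also: trophozoites exposed to compound for 48 h at 37 °C; nearly all actives have a fitted effect of over 70% in size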
Mammal cell tox: toxic to mammalian cells in Giardia aldolase counter-screen; 1,500 compounds, 4% hits; mammalian cell viability counter-screen, qHTS; shares compounds with Giardia FBPA inh-1; Potency, µM (series often up to 57.5 µM), without a hit: at the top dose viability change, negative = toxicity, hits mostly inhibitors;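 also: Chinese hamster ovary cells used as mammalian cytotoxicity surrogate; viability measured as cellular ATP by luminescence; compound exposure lasted 48 h before reading; nearly all actives have a fitted effect of over 60% in size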
Giardia FBPA inh-2: confirmation of Giardia fructose-bisphosphate aldolase inhibitors. purified Giardia aldolase enzyme activity, qHTS. Potency, µM (highest dose often 57.5 µM), for inactives: top-dose activity change, negative = inhibition, hits mostly inhibitors. 1,500 compounds, 5% hits. shares compounds with Giardia FBPA inh-1; also: nearly all actives have a fitted effect of over 45% in size
Rabbit aldolase: rabbit FBP aldolase inhibition by Giardia aldolase hits. Potency, µM (series often up to 57.5 µM), for the others: top-dose activity, negative = inhibition, actives largely listed as inhibitors. AID 2794. Rabbit muscle FBPA enzyme inhibition, selectivity counter-screen. shares compounds with Giardia FBPA inh-1. 1,500 compounds, 4% hits; also: nearly all actives have a fitted effect of over 60% in size
GAPDH coupling: GAPDH inhibition flagged for Giardia aldolase hits; shares compounds with Giardia FBPA inh-1; GAPDH coupling enzyme counterscreen, biochemical, qHTS; Potency, µM (highest dose often 57.5 µM), inactives show at the highest dose activity change, negative = inhibition, hits mostly inhibitors; 1,500 compounds, 6% hits; AID 2795; also: nearly all actives have a fitted effect of over 55% in size
* marks the source's active call; other numbers are inactive results; ? = inconclusive; / = no result shown; [ ] = another dose, or the depositor's remark. The list is not random: actives were taken first. Their share in the collection is about 1.3%. Calls follow the shape of the dose curve; as a rule, active = well fitted curve in the direction sought with a large enough effect; inconclusive = small, poorly fitted or top-dose-only effect, or another doubt; inactive = no such curve, though single readings can be large; an effect the other way counts as inactive or inconclusive. Unless noted, % is scaled to controls: 0 for no effect and ±100 for the full control effect; potency is read from the fitted curve at half-maximal effect.

SMILES	AMA1 RON2 block	LmPK inh	AmpC inh detg	Giardia FBPA inh-1	AmpC inh no detg	Giardia growth	Mammal cell tox	Giardia FBPA inh-2	Rabbit aldolase	GAPDH coupling
CN(C)C(=S)SSC(=S)N(C)C	-2%	1%	79µM*	40µM*	?	14µM*	4.5µM*	?	?	40µM*
CCNC(=S)NS(=O)(=O)c1ccc(C)cc1	17%	0%	-9%	3.5µM*	-21%	17%[38.3 µM]	-3%	7%	12%	-1%
C[C@H]1CN([C@@H](C)CO)S(=O)(=O)c2ccc(Br)cc2O[C@H]1CN(C)C(=O)c1cccnc1	-5%	/	/	/	/	/	/	/	/	/
CCNc1nc(C(=O)O)nc(N2CCOCC2)n1	?	-4%	-7%	22µM*	-11%	18%[10.4 µM]	4%	-5%	1%	8%
O=C1C(SCCO)=C(SCCO)C(=O)c2ccccc21	-18%	/	?	0.89µM*	-26%	?	11µM*	6.3µM*	?	4µM*
CC(C(=O)Nc1cc(C(F)(F)F)ccc1Cl)n1nnc2sc3c(c2c1=O)CCCC3 (configuration not stated)	/	/	-5%	/	/	/	/	/	/	/
O=C(Oc1ccc[nH]c1=O)c1cccc(Cl)c1	36%	4%	?	-18%	-16%	15%[38.3 µM]	10%	0.52µM*	?	33µM*
S=c1[nH]nc(-c2ccccn2)n1/N=C/c1ccccc1	6%	4%	-12%	-26%	-23%	/	/	/	/	/
O=C(O)c1ccc(/C=N/Nc2ccc(Cl)nn2)cc1	11%	-1%	-3%	25µM*	-5%	?	4%	-15%	-15%	?
Cc1ccccc1C(=O)NNC(=S)NC(=O)c1ccccc1	61%	3%	?	?	-45%	-11%[38.3 µM]	-27%	13%	4%	2%
O=C(N/N=C/c1ccccn1)c1cccs1	107%	-5%	6%	13µM*	0%	-25%	-5%	1%	-2%	-1%
COc1cc(S(=O)(=O)NCCN2CCOCC2)ccc1-n1cnnn1	-3%	-10%	-4%	18µM*	-37%	4%[10.4 µM]	3%	-1%	13%	5%
C[C@H](CO)N1C[C@H](C)[C@H](CN(C)S(=O)(=O)c2cccc(C#N)c2)OCc2cnnn2CCCC1=O	5%	/	/	/	/	/	/	/	/	/
N/C(=N\NC(=O)Nc1ccccc1)c1ccccn1	-12%	-1%	5%	20µM*	-14%	-10%[10.4 µM]	-1%	-7%	5%	-1%
Cc1cc(O)c(C(c2ccccc2)N2CCN(c3ccc(F)cc3)CC2)c(=O)n1Cc1ccco1 (configuration not stated)	/	/	8%	/	/	/	/	/	/	/
Cc1cc(=O)n2nc(N3CCC(C(=O)NCc4cccc(Cl)c4)CC3)sc2n1	17%	-3%	-3%	/	50%	/	/	/	/	/
Brc1ccc(CN2CCN(Cc3c[nH]c4ccccc34)CC2)cc1	-26%	-9%	?	14µM*	21%	20µM*	-8%	-4%	1%	1%
